# According to PubChem BioAssay AID1030 (National Center for Advancing Translational Sciences (NCATS), 2008):
# Out of some 220,000 compounds screened, about 16,000 (7.3%) were called active. Entries that show only a call come without a potency. Inconclusive results (about 25%) are left out. This is one part of a sample in which actives are shown more often than they occur. A number with no mark means an inactive call. The call rests on the fitted dose curve; in most records, active means well fitted inhibition curve with a large enough effect (not every such curve was filed as active); inconclusive means small, poorly fitted or top-dose-only effect, or another doubt; inactive means no such curve, though single readings can be large or run the other way.
# Target: Aldehyde dehydrogenase 1A1 (Homo sapiens) (UniProt P00352)
# Sequence (P00352 whole entry, looked up): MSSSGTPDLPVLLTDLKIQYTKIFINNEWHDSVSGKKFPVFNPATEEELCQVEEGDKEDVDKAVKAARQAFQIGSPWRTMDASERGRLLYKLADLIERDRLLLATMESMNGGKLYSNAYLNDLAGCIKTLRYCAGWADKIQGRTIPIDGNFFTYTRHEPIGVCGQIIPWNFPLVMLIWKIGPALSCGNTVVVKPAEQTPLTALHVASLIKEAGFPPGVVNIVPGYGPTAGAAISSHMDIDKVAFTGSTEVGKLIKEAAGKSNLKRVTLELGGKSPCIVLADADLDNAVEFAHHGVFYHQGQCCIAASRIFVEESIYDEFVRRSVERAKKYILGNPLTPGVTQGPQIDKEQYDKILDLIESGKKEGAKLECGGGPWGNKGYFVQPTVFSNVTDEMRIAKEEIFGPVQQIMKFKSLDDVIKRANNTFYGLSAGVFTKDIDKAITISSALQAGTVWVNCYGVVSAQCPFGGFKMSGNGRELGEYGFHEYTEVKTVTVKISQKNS
# Experiment: qHTS Assay for Inhibitors of Aldehyde Dehydrogenase 1 (ALDH1A1)
# Conditions: Purified ALDH1A1, NADH fluorescence, propionaldehyde substrate; series mostly up to 75.3 µM
# Potency means the concentration at half of the fitted maximal effect.
Structure (SMILES),Potency,"activity, negative = inhibition"
Cc1cc(NC(=O)CN2C(=O)NC(CCc3ccccc3)C2=O)no1 (stereo unspecified),inactive,
CC1(C)CC(=O)C(C2c3ccccc3S(=O)(=O)c3ccccc32)C(=O)C1,inactive,
O=C(/C=C/c1ccc(Cl)cc1)Nc1ccc(Br)cn1,inactive,
O=C(c1cccc(S(=O)(=O)N2CCCC2)c1)N(Cc1ccco1)C1CCS(=O)(=O)C1 (stereo unspecified),inactive,
COC(=O)c1c(C)[nH]c(C)c1-c1ccc([N+](=O)[O-])cc1,inactive,
O=C(Nc1ccccc1C(=O)N1CCOCC1)c1ccc(CSc2ccccc2)cc1,inactive,
O=c1cc(O)c(-c2cccc(C(F)(F)F)c2)c(Cl)[nH]1,inactive,
COc1cccc(-n2c(=O)c3c(C)c(C(=O)N(C)C)sc3n(CC(=O)NCCc3ccc(OC)c(OC)c3)c2=O)c1,inactive,
CCCCCCCCCCCCN1C(=O)CSC1c1cccnc1 (stereo unspecified),inactive,
COc1cccc(OC)c1C(=O)OCC(=O)/C(C#N)=C(\C)N,inactive,
COc1ccc(NC(=S)NCCNC(C)=O)cc1,inactive,
CCOC(=O)Cn1c(N)c(C(=O)OC)sc1=S,inactive,
COc1cccc2c(N/N=C/c3ccco3)cc(C)nc12,inactive,
C=CCn1c(CC(=O)Nc2cccc(OC)c2)nnc1SCC(=O)NC1CCCCC1,inactive,
CCOc1ccc(-n2c(N)c(C(=O)NCC3CCCO3)sc2=S)cc1 (stereo unspecified),15.8 µM (active),
CCOC(=O)c1ccc(-c2ccc(C(=O)Nc3cccnc3)o2)cc1,22.4 µM (active),
O=C(Nc1ccc(Sc2ccc(Br)cc2)cc1)c1ccco1,inactive,
Cc1ccc2[nH]c3c(c2c1)CN(C(=O)CN1CCN(c2ccccc2)CC1)CC3,17.8 µM (active),
COc1cccc(NCCC(=O)c2cccc([N+](=O)[O-])c2)c1,0.224 µM (active),
c1ccc2c(c1)OCCOCCOCCO2,inactive,
CC(C)(C)[C@H]1C=C(C(=O)NCc2ccccc2)O[C@@H](OCc2ccc(CO)cc2)C1,inactive,
O=C(c1ccco1)N1CCN(c2cccc(Cl)c2)CC1,inactive,

Structure (SMILES),Potency,"activity, negative = inhibition"
CCCC(=O)N1CCc2[nH]c3ccccc3c2C1,inactive,
Cc1ccc(NC(=O)c2cccnc2C(=O)Nc2ccc(C)cc2)cc1,inactive,
COc1ccc(/C=C(\C#N)C(=O)NCCCn2ccnc2)cc1,inactive,
Cc1cccc(N2CCN(C(c3ccccc3)c3nnnn3CC3CCCO3)CC2)c1C (stereo unspecified),inactive,
CCCC(=O)C1CCN(Cc2ccccc2)CC1,inactive,
C=CS(=O)c1sc(Cl)c(N2CCOCC2)c1[N+](=O)[O-] (stereo unspecified),2 µM (active),
O=C1C(=O)N(CCN2CCOCC2)C(c2ccccn2)/C1=C(/O)c1ccc(Cl)cc1 (stereo unspecified),12.6 µM (active),
CCOC(=O)CSC1=N/C(=C/c2ccc(-n3cncn3)cc2)C(=O)N1C(C)=O,inactive,
COC(=O)CSc1nccc(-c2cccs2)n1,inactive,
O=C1/C(=C\Nc2ccccc2)CCN1c1ncccn1,20 µM (active),
CC1(OC(=O)CCc2ccccc2)C(=O)C=C2C=C(c3ccc(C#N)cc3)N(CCc3ccccn3)C=C2C1=O (stereo unspecified),,10.1% [at 13.5 µM]
COc1ccc(N2C(=O)CC(Nc3ccc(F)cc3)C2=O)c([N+](=O)[O-])c1 (stereo unspecified),17.8 µM (active),
CCC(=O)/C(=C(/O)c1ccccc1)c1nc2ccccc2[nH]1,inactive,
CCOC(=O)C1C(c2ccc(Cl)cc2)NC(=S)NC1(O)C(F)(F)F (stereo unspecified),7.94 µM (active),
Oc1ccc(N=Nc2nccs2)c(O)c1,inactive,
O=[N+]([O-])c1cc([N+](=O)[O-])c2cccnc2c1O,25.1 µM (active),
O=C(Cn1cc(C(F)(F)F)ccc1=O)N/N=C/c1ccc(Cl)cc1Cl,inactive,
Cc1cc2oc(=O)cc(-c3ccccc3)c2c(C)c1-c1ccc(OC(F)(F)F)cc1,inactive,
Cc1cccc(OCC(=O)NC(=S)Nc2ccccc2N2CCOCC2)c1,inactive,
O=C1c2ccccc2C(Nc2ccc3c(c2)OCCO3)N1Cc1ccco1 (stereo unspecified),7.08 µM (active),
COC(=O)c1sc(SC)c(S(=O)(=O)C(C)C)c1N/N=C(\C#N)S(=O)(=O)c1ccccn1,inactive,
CC(CC(=O)C1C(C)C=CCC1(C)C)NNC(N)=O (stereo unspecified),inactive,

Structure (SMILES),Potency,"activity, negative = inhibition"
Cc1cc(C)cc(OCC(=O)O/N=C(\N)Cc2ccc([N+](=O)[O-])cc2)c1,10 µM (active),
CCOc1cccc(-n2nnnc2-c2ccc(OC)cc2)c1,25.1 µM (active),
O=C(NCCc1c[nH]c2ccccc12)c1cc2ccccc2oc1=O,inactive,
CCc1ccccc1NC(=O)CN(c1ccc(OC)cc1OC)S(=O)(=O)c1ccccc1[N+](=O)[O-],inactive,
CCOC(=O)c1c(NC(=O)CSc2nnc(Cc3csc(N)n3)n2C)sc(C)c1C,7.94 µM (active),
Cc1noc(C)c1COC(=O)COc1ccc(-c2ccccc2)cc1,inactive,
CC(=O)Nc1sc2c(c1C(c1cccc(F)c1)N1CCN(CCO)CC1)CCCC2 (stereo unspecified),inactive,
CCCCC(=O)Nc1nc(C)c(-c2csc(Nc3ccc(Cl)cc3)n2)s1,11.2 µM (active),
CC1(C)Cc2cccc(OCC(N)=O)c2O1,inactive,
Cc1[nH]c2c(C(=O)N3CCCC(CCC(=O)NCc4ccccc4F)C3)cccc2c1C (stereo unspecified),inactive,
CCC(C)NC(=O)c1ccccc1NC(=O)c1ccccc1N(C)S(C)(=O)=O (stereo unspecified),inactive,
NC(=O)C1(N2CCCCC2)CCN(C(=O)c2ccc(C#Cc3ccccc3)o2)CC1,inactive,
COCCC(=O)Nc1ccc2c(c1)CN(C(=O)CCOC)CC2,inactive,
CCOC(=O)C1CCN(S(=O)(=O)c2cc(F)ccc2OC)CC1,inactive,
COc1ccc(OC)c(NC(=O)N[C@H](Cc2ccccc2)C(=O)NN)c1,inactive,
COc1ccc(/C(C)=N/NC(=O)CCC(=O)Nc2ccc(Cl)cc2Cl)c(OC)c1,inactive,
CCCCNC(=O)C(=O)c1ccccc1NC(C)=O,inactive,
OCCC1CN(Cc2ccc(Oc3ncccn3)cc2)CCN1CCc1ccccc1 (stereo unspecified),inactive,
CC(=O)NC(CC(=O)O)c1ccc(F)cc1 (stereo unspecified),inactive,
Cc1cc(C)nc(N/N=C/c2c(C)oc3ccccc23)n1,inactive,
O=C(Nc1ccccc1)c1nnsc1S(=O)(=O)c1ccc(Cl)cc1,2.24 µM (active),
COc1ccccc1C(=O)NNC(=O)c1ccc(NC(=O)c2ccccc2)cc1,inactive,

Structure (SMILES),Potency,"activity, negative = inhibition"
COc1ccc(C2OCC3(CO2)SC(=O)NC3=O)cc1OC (stereo unspecified),inactive,
COc1ccc(Br)cc1C(=O)Nc1cccc(C)c1C,inactive,
C=CCN(C(=O)c1cc(C)cc(C)c1)C1(C(=O)Nc2ccccc2)CCN(C(C)C)CC1,inactive,
COc1ccc(C2OC(=O)CC2C(=O)NC(C)C)cc1 (stereo unspecified),15.8 µM (active),
Cc1ccc(C(=O)N/C(=C/c2cccs2)C(=O)NCC2CCCO2)cc1 (stereo unspecified),inactive,
CN(C)/N=C/c1cc(Cl)cc([N+](=O)[O-])c1O,inactive,
CCN(C(=O)CSc1nc2ccccc2n1CC)C1CCS(=O)(=O)C1 (stereo unspecified),inactive,
COc1ccc2[nH]cc(CCNc3ncnc4ccc(-c5ccccc5CN(C)C)cc34)c2c1,inactive,
Fc1ccc(NC(=S)N2CCc3[nH]c4ccccc4c3C2)cc1,inactive,
COc1ccccc1CNS(=O)(=O)c1ccc(C)cc1,inactive,
Cc1ccc(C(C)(C)C)c(OCCCCN2CCCC2)c1,inactive,
CCCCn1c(O)c(N=NC(=O)Cn2c(C(F)(F)F)nc3ccccc32)c2ccccc21,4.47 µM (active),
CCCOc1ccc(C(=O)NCCc2ccccc2)cc1,inactive,
CCOC(=O)C1(Cc2ccc(Cl)cc2)CCN(C(=O)C2=NNC(=O)CC2)CC1,inactive,
COc1cccc(NC(=O)c2ccc(Cn3cc([N+](=O)[O-])cn3)o2)c1,14.1 µM (active),
CC1CCCN(CC(O)COCc2ccccc2)C1 (stereo unspecified),inactive,
CCOc1ccc(-n2cnc3c(=O)[nH]c(N)nc32)cc1,inactive,
O=C(NCCNc1ccc([N+](=O)[O-])cc1)c1cccc2c(Br)cccc12,inactive,
O=C(NNC1=C(C(=O)C(F)(F)F)CCC1)c1ccncc1,inactive,
O=C(CN1C(=O)NC2(CCCCCC2)C1=O)NCc1cccs1,inactive,
CCn1cc(C(=O)N2CCN(C3CCCCC3)CC2)c2cc(OC)c(OC)cc2c1=O,inactive,
CC(C)(C)OC(=O)N/N=C/c1cn(-c2ccccc2)nc1-c1cccnc1,inactive,

Structure (SMILES),Potency,"activity, negative = inhibition"
Cc1cccc(C(=O)Nc2ccc(CC(=O)O)cc2)c1,inactive,
Cc1nn(CC(=O)Nc2ccc3c(c2)OCO3)c(C)c1[N+](=O)[O-],inactive,
Cc1ccc(CN(C)CC(=O)Nc2cccc([N+](=O)[O-])c2)o1,inactive,
O=C(c1ccco1)N1CCN(C(=O)c2ccc(COc3ccc(F)cc3)o2)CC1,28.2 µM (active),
O=C(NCC1CCC(C(=O)O)CC1)OCc1ccccc1 (stereo unspecified),inactive,
CCCCN(CC)CCCNC(=O)c1ccc(CSc2nc3ccncc3[nH]2)cc1,inactive,
O=[N+]([O-])c1ccc(Sc2n[nH]c(-c3ccco3)n2)nc1,inactive,
O=S(=O)(Nc1ncccn1)c1ccc(NS(=O)(=O)c2cccc(Cl)c2Cl)cc1,inactive,
Cc1ccc(-n2cc(CN(C)Cc3nccn3C)c(-c3cccc(C)c3)n2)cc1,inactive,
CSc1nc(N)c(C#N)c(-c2ccccc2Cl)c1C#N,14.1 µM (active),
Cc1ccc(C(=O)Cc2nnc(C)s2)cc1,inactive,
C=CCn1c(-c2ccccc2OCC)n[nH]c1=S,inactive,
CC(C)CC(=O)NC(=S)Nc1ccc(F)cc1F,inactive,
CCOc1ccc(C(=O)Nc2cccc(SC)c2)cc1,inactive,
CCOC(=O)c1sc2nc(C)nc(Nc3ccc(OC)c(OC)c3)c2c1C,inactive,
CCOC(=O)c1c(NC(=O)C2CC=CCC2C(=O)O)sc(C)c1CC (stereo unspecified),inactive,
O=C(CSc1nc2c(cnn2-c2ccc(F)cc2)c(=O)[nH]1)N1CCCCCC1,0.126 µM (active),
O=C1CC(c2ccccc2)CC(O)=C1C=NCCN1CCOCC1 (stereo unspecified),inactive,
